According to PubChem BioAssay AID488835 (Broad Institute, 2010):
Hit rate of the full screen: of about 1,400 compounds, about 140 (10%) were called active.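 How the source made its calls: active means Half-maximal inhibitory dose from the fit at or below ten times the top valid tested dose; inconclusive means Invalid fit, or flat curve showing 30 to 70% inhibition; inactive means the rest.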 The list is a sample of the results. Potency and affinity values are given separately.

Molecular target: Lysine-specific demethylase 4C (Homo sapiens) (UniProt Q9H3R0)
Experiment: GASC-1 (JMJD2C) histone demethylase inhibitors, dose response, biochemical, DELFIA europium, cherry-picked samples (AID 488835);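 further: signal is the H3K9me2 demethylation product detected by a dimethyl-specific antibody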
Settings: GST-JMJD2C(1-420), H3K9me3 demethylation; series mostly up to 6 µM; activity change, negative = inhibition: at the top concentration

Chain of Lysine-specific demethylase 4C (Homo sapiens) (Q9H3R0 1-420 limits assumed): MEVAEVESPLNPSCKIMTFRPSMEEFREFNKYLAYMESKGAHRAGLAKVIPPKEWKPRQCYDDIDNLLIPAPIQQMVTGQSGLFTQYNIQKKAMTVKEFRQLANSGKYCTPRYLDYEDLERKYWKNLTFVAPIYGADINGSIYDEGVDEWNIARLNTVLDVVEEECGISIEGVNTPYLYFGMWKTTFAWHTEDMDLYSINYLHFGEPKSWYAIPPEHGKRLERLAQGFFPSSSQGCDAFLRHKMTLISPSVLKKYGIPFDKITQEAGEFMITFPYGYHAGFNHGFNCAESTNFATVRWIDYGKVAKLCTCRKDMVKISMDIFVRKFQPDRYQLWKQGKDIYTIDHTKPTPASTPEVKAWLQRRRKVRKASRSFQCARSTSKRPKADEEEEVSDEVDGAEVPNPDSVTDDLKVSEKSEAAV

Activity change, negative = inhibition, inactive:
Oc1ccccc1N1CCN(C(=S)NCc2ccccc2)CC1 3.28%
O=C(O)CCNc1ccc2c(c1)OCCO2 2.97%
COc1ccc(S(=O)(=O)Nc2cccc3c2O[C@H](CN(C)Cc2ccc(C(=O)O)cc2)[C@@H](C)CN([C@H](C)CO)C3=O)cc1 5.64%
CC(C)(C)C1CCc2[nH]c3ccccc3c(=O)c2C1 (configuration not stated) -8.54%
Cc1cc(=O)[nH]c(SCC(=O)Nc2ncc(S(=O)(=O)c3ccc([N+](=O)[O-])cc3)s2)n1 9.14%
CCn1c(=O)c(C(=O)NCCc2ccc(Cl)cc2)c(O)c2ccccc21 -3.1%
CC1CCCCC12NC(=O)N(CC(=O)NCCc1ccccn1)C2=O (configuration not stated) 2.94%
COc1ccc(NC(=O)Nc2c[nH]c(=O)[nH]c2=O)cc1OC -17.8%
COc1ccc(C(=O)OCCc2sc[n+](CC(=O)c3ccccc3)c2C)cc1 3.83%
CCOC(=O)N1CCC(c2nc3ccccc3[nH]2)CC1 4.41%
O=C(O)c1ccc(/C=N/Nc2cccc(C(F)(F)F)c2)cc1 1.51%
O=C(c1cccc(C(F)(F)F)c1)N1CCCC1 2.21%
Cn1c2ccccc2c(=O)c2ccc(NCCc3cccs3)cc21 -2.85%
COc1cccc(C(C[N+](=O)[O-])c2c(C)[nH]n(-c3ccccc3)c2=O)c1 (configuration not stated) -3.47%
CCCc1nn(C)c(C(=O)Nc2ccc(C)c(C)c2)c1Cl -4.42%
O=C(Nc1nc2ccccc2n1CCN1CCCC1)C1CCCCC1 1.08%
Cc1ccc(/C=N\NC(=O)c2cc([N+](=O)[O-])cc([N+](=O)[O-])c2)o1 5.01%
O=C(N/N=C/c1cc([N+](=O)[O-])cc([N+](=O)[O-])c1O)/C(=C\c1cccs1)NC(=O)c1ccccc1 10.2%
CC(C)c1ccc(NC2CCCN(C(=O)CCN3CCCCC3=O)C2)cc1 (configuration not stated) 16.1%
c1ccc(-c2csc(-n3cccn3)n2)cc1 -6.44%
CCOC(=O)c1sc(=S)n(-c2ccc(Cl)cc2)c1SC -5.62%
O=C(Nc1nnc(-c2cc(Cl)ccc2Cl)o1)c1ccco1 1.16%
O=C(Oc1ccc(N2C(=O)CCC2=O)cc1)c1ccccc1 -2.3%
COc1ccc(OC)c(C2=NOC(C(=O)NCCN3CCOCC3)C2)c1 (configuration not stated) 0.98%
CCOC(=O)[C@H]1[C@H]2COc3ccc(OC)cc3[C@@H]2N2C(=O)c3cc(C)ccc3NC(=O)[C@@]12C 3.57%
Cc1cc2ccccn2c1C(=O)c1ccncc1 2.06%
O=C1CC(CSc2ccc(Cl)cc2)=NN1 -3.58%
CCN(Cc1cc2cc(OC)ccc2[nH]c1=O)C(=O)c1ccncc1 2.46%
Cc1ccccc1NC(=S)c1nc2ccccc2[nH]1 4.49%
Cc1cccc(N2C(=O)C3C4C=CC(C4)C3C2=O)c1 (configuration not stated) 9.08%
Cc1cccc(NC(=O)/C(=C\c2ccc([N+](=O)[O-])o2)NC(=O)c2ccc(Cl)cc2)c1 -5.59%
Cc1cccc(C2=N/C(=C\c3cccnc3)C(=O)O2)c1 0.125%
O=[N+]([O-])c1ccc(/C=[N+](\[O-])[C@@H]2CCCC[C@@H]2/[N+]([O-])=C/c2ccc([N+](=O)[O-])o2)o1 2.35%
COc1cccc(C2c3[nH]c4ccccc4c3CCN2CCCn2cccn2)c1 (configuration not stated) -2.21%
N#CCCCCN1c2cccc3cccc(c23)S1(=O)=O 2.59%
O=C(Cn1cnc2c(OCc3ccccc3)ncnc21)NCCN1CCOCC1 -2.74%
CN1CCN(c2ccc([N+](=O)[O-])cc2C(=O)N2CCOCC2)CC1 2.83%
Cc1c(C(=O)N2CCC3(CC2)CC(=O)c2ccccc2O3)cccc1[N+](=O)[O-] -4.59%
COc1ccc(OC)c(N(CC(=O)NCc2ccncc2)S(C)(=O)=O)c1 -3.48%
COc1ccc(-c2cc(C(F)(F)F)n3nc(C(=O)NCCCN4CCOCC4)cc3n2)cc1 1.92%
Cc1[nH]c2ccccc2c1-c1ccc(Cl)nn1 7.91%
COC(=O)c1ccc(CSc2nnc(N)s2)o1 3.51%
COC(=O)c1sc(S(=O)(=O)NCc2ccccc2)c(C(=O)OC)c1C 0.554%
COc1ccc(NC(=O)N(C)C[C@H]2Oc3c(NC(=O)Nc4ccccc4)cccc3C(=O)N([C@H](C)CO)C[C@@H]2C)cc1 -1.85%
COC(=O)C(Cc1ccccc1)NC(=O)COc1ccc(C(C)(C)C)cc1 (configuration not stated) -0.353%
COc1cc2cnncc2cc1OC 6.48%
C/C(CC(=O)Nc1cccc(Cl)c1Cl)=N\NC(=O)c1ccccc1N -1.55%
CC(C)(O)[C@H](O)Cc1cc2ccc(=O)oc2cc1O[C@@H]1O[C@H](CO)[C@@H](O)[C@H](O)[C@H]1O -1.7% [at 1.6 µM]
CC1(C)CC[C@]2(CO)CC[C@]3(C)C(=CCC4[C@@]5(C)CC[C@H](O)[C@@](C)(CO)C5CC[C@]43C)[C@@H]2C1 (some centres not stated) -4.71%
CCN(C[C@H]1N[C@@](C)(C(=O)OC)[C@H]2C(=O)N(C)C(=O)[C@@H]12)C(=O)Nc1ccc(OC)cc1 6.79%
COc1ccc(/C=N/NC(=O)c2cc(C)on2)c2ccccc12 -1.79%
O=C(NCC1CCCO1)c1ccc2c(=O)n(Cc3cccc(Br)c3)c(=S)[nH]c2c1 (configuration not stated) 10.2%
CCn1c(SCC(=O)Nc2nc(C)cs2)nnc1-c1ccncc1 3.16%
Cc1csc(NC(=O)CSc2nnc(-c3ccncc3)n2C)n1 0.313%
CCCn1c2ccccc2c2nnc(SCC(=O)Nc3c(C)n(C)n(-c4ccccc4)c3=O)nc21 5.59%
C[C@H](CO)N1C[C@H](C)[C@@H](CN(C)S(=O)(=O)c2ccccc2)Oc2ccc(NS(=O)(=O)c3ccc(F)cc3)cc2C1=O -0.626%
O=C(COC(=O)Cc1ccccc1F)Nc1ccc(SC(F)F)cc1 -3.2%
CC(=O)N=c1sccn1CC(=O)c1ccc([N+](=O)[O-])cc1 -1.76%
COc1ccc(CNC(=O)CSc2nnnn2Cc2ccccc2)cc1 -1.94%
COc1ccccc1-c1nc(C#N)c(NCc2ccc(F)cc2)o1 -3.18%
CCNc1oc(-c2cccc3ccccc23)nc1C#N -1.71%
O=c1c2ccccc2c(C=NCCCN2CCOCC2)c(O)n1Cc1ccccc1 4.11%
CC(C)NC(=O)N(C)C[C@H]1Oc2ccc(NC(=O)C3CC3)cc2C(=O)N([C@H](C)CO)C[C@@H]1C -0.486%
COC(=O)c1sc(NC(=O)c2cc3c(s2)CCCC3)nc1C -1.23%
CCc1ccc(C(=O)CSc2nc3ccccc3c(=O)[nH]2)cc1 8.14%
Cn1c(=O)[nH]c(=O)c2c1nc(SCC(=O)O)n2CCc1ccccc1 4.64%
c1ccc(Nc2n[nH]nc2-c2ccccc2)cc1 7.58%
CCn1c(=O)c(-c2nc3ccccc3[nH]2)c(O)c2ccccc21 -0.309%
C[C@H](CO)N1C[C@H](C)[C@@H](CN(C)C(=O)Nc2ccc(C(F)(F)F)cc2)Oc2c(cccc2N(C)C)C1=O 5.89%
Cc1cc2oc(=O)cc(CSc3nnc(-c4cccs4)o3)c2cc1C(C)C -1.88%
CC(=O)N1C(c2ccccc2O)C[C@]2(C)CC(=O)NC12 (some centres not stated) -1.35%
CCCc1cc(=O)[nH]c(SCC(=O)Nc2cc(S(=O)(=O)N(CC)c3ccccc3)ccc2Cl)n1 1.6%
Cc1ccc(C(=O)Nc2sc3c(c2C(=O)O)CCCC3)o1 1.03%
CN(C)CCCN1C(=O)C(=O)/C(=C(/O)c2ccncc2)C1c1ccccc1 (configuration not stated) 10.2%
Cc1cc(C(=O)OCc2nnc(-c3ccccc3)o2)c(C)n1-c1ccccc1 -4.32%
COc1ccc(C(=O)OCC(=O)c2ccccc2)cc1S(=O)(=O)N1CCOCC1 6.12%
Cc1ccc(C2CC(c3cccc(Br)c3)Nc3nnnn32)cc1 (configuration not stated) 0.226%
Cc1cc(N(CN2CCCC2=O)C(=O)c2ccc(F)cc2)no1 3.57%
COC(=O)[C@]1(C)N[C@H](CN(C)C(=O)NC(C)C)[C@@H]2C(=O)N(Cc3ccccc3)C(=O)[C@@H]21 0.422%
COc1ccc(NC(=O)Nc2ccc3c(c2)C(=O)N([C@H](C)CO)C[C@H](C)[C@@H](CN(C)S(=O)(=O)c2cccs2)O3)cc1 8.17%
CC(C)NC(=O)Nc1ccc2c(c1)C(=O)N([C@H](C)CO)C[C@@H](C)[C@@H](CN(C)C(=O)NC1CCCCC1)O2 1.53%
CCCn1c(SCC(=O)Nc2c(C)cccc2CC)nnc1C(C)C 7.38%
CCCn1nnnc1SCC(=O)NNC(=O)c1ccco1 -3.08% [at 1.6 µM]
Cc1cc(OC(=O)N2CCOCC2)cc(C)c1Cl 3.18%
CC1CN(Cc2ccccc2)c2nc3c(c(=O)n(C)c(=O)n3C)n2C1 (configuration not stated) 4.53%
OC1(c2cccc(F)c2)CCN(Cc2ccncc2)CC1 4.04%
COc1ccc(CCC(=O)Nc2sccc2C#N)cc1 -2.95%
CCOC(=O)CNC(=O)CNC(=O)c1ccc(OC)cc1 0.278%
COc1ccc(CCNC(=O)COC(=O)c2ccc(Br)o2)cc1 1.54%
COc1cc(-c2nc(-c3cccc(C)c3)no2)cc(OC)c1OC -3.71%
Cc1[nH]n2c(=O)c3c(nc2c1-c1ccccc1)CCCC3 -5.83%
CCOC(=O)C1=C(c2ccccc2)NC(=O)NC1c1ccc(O)c(OCC)c1 (configuration not stated) 0.617%
CCOC(=O)C1=C(C)NC(=O)NC1c1ccc(Br)s1 (configuration not stated) -6.07%
O=C(c1cccc(-n2cccc2)c1)N1CCN(S(=O)(=O)c2c(F)cccc2F)CC1 -0.611%
CC(=O)N1CCN(c2ccc([N+](=O)[O-])c(-n3nc(C)cc3C)c2)CC1 3.15%
Cc1ccc(S(=O)(=O)NC(=O)NC(C)Cc2ccccc2)cc1 (configuration not stated) 0.87%
COc1ccc(NC(=O)N(C)C[C@H]2Oc3c(NS(=O)(=O)c4cn(C)cn4)cccc3C(=O)N([C@H](C)CO)C[C@@H]2C)cc1 3.1%
Nc1ncnc2c1ncn2[C@@H]1O[C@H](CNCC#Cc2ccccc2)[C@@H](O)[C@H]1O 2.42%
C=CCn1c(-c2cccc3ccccc23)n[nH]c1=S -0.0654%
C=CCn1c(O)c(N=Nc2ccccc2C)c2ccccc21 -0.66%
c1ccn2c(SCc3cn4ccsc4n3)nnc2c1 4.63%
CCOc1cccc(C2C(C(=O)c3ccco3)=C(O)C(=O)N2Cc2ccncc2)c1 (configuration not stated) -1.49%
